Measured values as given in PubChem BioAssay (EPA / NIEHS).
Inconclusive results are not listed. The source made the active and inactive calls. The calls were made as follows, unless noted: active = hit-call score of the fitted dose curve at least 0.9, where 1 is the maximum; inactive = score below 0.9.

Columns and labels:
[1] = CCTE_Harrill_HTTr_Viability_MCF7: CCTE's 6-hour Cell Viability Assessment for the High-Throughput Transcriptomics (HTTr) Platform, in MCF-7 cells cultured in DMEM + 10% fetal bovine serum, Harrill Lab (AID 2284010)
Summary of the method: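 Membrane integrity was scored by high-content imaging of propidium iodide dye exclusion after a 6 h exposure across an eight-point dilution series. Data were fitted bidirectionally relative to DMSO as negative control and baseline.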

[2] = CCTE_Harrill_HTTr_Apoptosis_MCF7: CCTE's 6-hour Apoptosis Assessment for the High-Throughput Transcriptomics (HTTr) Platform, in MCF-7 cells cultured in DMEM + 10% fetal bovine serum, Harrill Lab (AID 2284011)
Summary of the method: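 MCF-7 cells in DMEM + 10% fetal bovine serum were exposed to chemicals for 6 hours over an eight-point dilution series. Caspase-3/7 activation was imaged by high content imaging with CellEvent Caspase 3/7 Green; bidirectional fitting used DMSO as baseline.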

[3] = CCTE_Harrill_HTTr_CellCount_MCF7: CCTE's Cell Proliferation Assessment for the High-Throughput Transcriptomics (HTTr) Platform, Harrill Lab (AID 2284012; active = hit-call score of the fitted dose curve at least 0.9, where 1 is the maximum;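 also: cells exposed to compound for six hours; intended direction is loss of nuclei count meaning fewer cells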)
Summary of the method: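 MCF-7 cells were exposed for 6 h to an eight-point dilution series; Hoechst-labeled nuclei were counted by high content imaging. Curves were fitted bidirectionally against DMSO as negative control and baseline, with signal loss indicating reduced cell count.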

Measured: outcome

O=C(O)Cc1ccccc1Nc1c(Cl)cccc1Cl
inactive: [1] | [2] | [3]

COc1cc(C=O)ccc1O
inactive: [1] | [2] | [3]

CCOC(=O)CCC(=O)OCC
inactive: [1] | [2] | [3]

Oc1ccc2c(c1)OC[C@@H](N1CCC(O)(c3ccc(F)cc3)CC1)[C@H]2O
inactive: [1] | [2] | [3]

Cc1nc(-c2ccc3c(c2)CCN(CCC2CCC(NC(=O)/C=C/c4ccc(F)cc4)CC2)CC3)no1 (configuration not stated)
inactive: [1] | [2] | [3]

CNC(=O)[C@H]1O[C@@H](n2cnc3c(NCc4cc(Cl)ccc4OCc4cc(C)no4)ncnc32)[C@H](O)[C@@H]1N
inactive: [1] | [2] | [3]

COc1ccc(C)cc1N
inactive: [1] | [2] | [3]

NCCO
inactive: [1] | [2] | [3]

Oc1ccc2ccccc2c1N=Nc1ccccc1
inactive: [1] | [2] | [3]
